# Test results published in ChEMBL document CHEMBL3988442, “University of Dundee, Small-Polar-MMV Screening Library” (2021).
# For some assays here: Measured potencies and affinities stand elsewhere.
# Columns and labels:
# Design in all cases: scale not given: direction of the effect not stated beside the values
# [1] = target: Protein translocase subunit SecA (Escherichia coli (strain K12)) (UniProt P10408); experiment: Assay to Identify E. coli SecA ATPase Inhibitors; assay type: functional; conditions: 30 µM
# Chain of Protein translocase subunit SecA (Escherichia coli (strain K12)) (P10408 whole entry): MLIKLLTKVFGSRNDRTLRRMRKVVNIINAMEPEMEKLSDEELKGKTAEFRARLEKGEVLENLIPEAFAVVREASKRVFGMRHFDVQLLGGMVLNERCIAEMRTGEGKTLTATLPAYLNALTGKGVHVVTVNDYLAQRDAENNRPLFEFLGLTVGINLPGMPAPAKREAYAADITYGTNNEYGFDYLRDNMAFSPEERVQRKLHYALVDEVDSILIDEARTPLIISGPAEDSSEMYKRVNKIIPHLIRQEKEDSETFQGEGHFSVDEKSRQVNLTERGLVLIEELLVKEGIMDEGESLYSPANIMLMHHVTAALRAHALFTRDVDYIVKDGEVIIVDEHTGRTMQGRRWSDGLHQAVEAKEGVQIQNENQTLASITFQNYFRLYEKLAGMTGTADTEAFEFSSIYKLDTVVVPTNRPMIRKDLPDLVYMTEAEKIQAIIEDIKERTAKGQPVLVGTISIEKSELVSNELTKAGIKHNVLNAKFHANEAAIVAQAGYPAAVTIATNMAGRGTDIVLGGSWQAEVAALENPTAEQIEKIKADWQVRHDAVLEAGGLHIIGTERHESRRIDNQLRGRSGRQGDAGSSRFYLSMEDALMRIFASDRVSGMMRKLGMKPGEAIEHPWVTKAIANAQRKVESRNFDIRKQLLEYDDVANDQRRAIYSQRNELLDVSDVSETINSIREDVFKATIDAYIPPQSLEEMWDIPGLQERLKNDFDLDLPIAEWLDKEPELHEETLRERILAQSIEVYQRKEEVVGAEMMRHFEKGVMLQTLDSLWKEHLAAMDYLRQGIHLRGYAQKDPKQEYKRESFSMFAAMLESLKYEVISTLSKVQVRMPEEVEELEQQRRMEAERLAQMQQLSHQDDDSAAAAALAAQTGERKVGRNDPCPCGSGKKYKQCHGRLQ
# [2] = target: T1, Ubiquitin-activating enzyme e1, putative (Leishmania donovani (strain BPK282A1)) (UniProt E9BSI1); experiment: Leishmania donovani Ubiquitin Activating Enzyme (LdE1); assay type: functional; conditions: 30 µM
# T1 sequence (whole entry): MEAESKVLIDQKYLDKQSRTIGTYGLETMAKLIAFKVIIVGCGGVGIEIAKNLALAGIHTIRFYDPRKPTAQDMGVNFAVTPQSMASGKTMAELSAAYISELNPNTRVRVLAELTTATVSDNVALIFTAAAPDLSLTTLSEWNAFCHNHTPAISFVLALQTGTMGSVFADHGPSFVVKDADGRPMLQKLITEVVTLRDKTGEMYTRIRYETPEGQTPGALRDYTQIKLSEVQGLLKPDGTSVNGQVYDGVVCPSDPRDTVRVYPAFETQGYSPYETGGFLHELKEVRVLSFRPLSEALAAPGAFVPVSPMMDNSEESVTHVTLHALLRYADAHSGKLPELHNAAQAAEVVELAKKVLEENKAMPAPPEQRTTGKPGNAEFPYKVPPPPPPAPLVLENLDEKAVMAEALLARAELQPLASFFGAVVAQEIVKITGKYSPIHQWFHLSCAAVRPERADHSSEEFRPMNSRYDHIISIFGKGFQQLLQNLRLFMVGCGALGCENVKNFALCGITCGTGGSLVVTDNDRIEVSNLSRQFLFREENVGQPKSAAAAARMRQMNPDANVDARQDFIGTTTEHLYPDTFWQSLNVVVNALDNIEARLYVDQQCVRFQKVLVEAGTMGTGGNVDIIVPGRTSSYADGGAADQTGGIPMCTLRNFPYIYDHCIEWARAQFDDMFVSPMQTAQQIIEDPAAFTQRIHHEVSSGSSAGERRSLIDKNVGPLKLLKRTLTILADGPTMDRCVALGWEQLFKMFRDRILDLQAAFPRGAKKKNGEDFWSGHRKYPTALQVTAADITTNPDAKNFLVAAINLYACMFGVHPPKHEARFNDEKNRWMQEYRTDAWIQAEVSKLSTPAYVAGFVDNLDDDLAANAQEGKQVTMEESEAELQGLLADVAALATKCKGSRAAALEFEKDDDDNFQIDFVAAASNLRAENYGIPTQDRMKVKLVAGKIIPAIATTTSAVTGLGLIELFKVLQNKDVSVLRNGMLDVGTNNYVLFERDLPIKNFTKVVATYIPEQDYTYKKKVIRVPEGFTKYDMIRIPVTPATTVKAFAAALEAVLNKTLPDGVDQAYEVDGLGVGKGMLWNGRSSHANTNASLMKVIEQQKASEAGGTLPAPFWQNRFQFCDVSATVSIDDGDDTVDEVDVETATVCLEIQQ
# [3] = target: AMP-activated protein kinase, AMPK (Homo sapiens) (UniProt P54646+O43741+P54619+Q9UGJ0+Q9Y478+Q13131+Q9UGI9); experiment: AMP-dependent Kinase enzyme assay. An in vitro enzyme assay that detects ADP turnover that is directly proportional to AMPK activity. This uses naive AMPK that is activated during the assay with MK-8722; assay type: functional; conditions: 30 µM
# [4] = target: Sialic acid-binding Ig-like lectin 9 (Homo sapiens) (UniProt Q9Y336); experiment: Hs-Siglec9 ALPHAscreen SOP 20170721; conditions: 10 µM
# Chain of Sialic acid-binding Ig-like lectin 9 (Homo sapiens) (Q9Y336 whole entry): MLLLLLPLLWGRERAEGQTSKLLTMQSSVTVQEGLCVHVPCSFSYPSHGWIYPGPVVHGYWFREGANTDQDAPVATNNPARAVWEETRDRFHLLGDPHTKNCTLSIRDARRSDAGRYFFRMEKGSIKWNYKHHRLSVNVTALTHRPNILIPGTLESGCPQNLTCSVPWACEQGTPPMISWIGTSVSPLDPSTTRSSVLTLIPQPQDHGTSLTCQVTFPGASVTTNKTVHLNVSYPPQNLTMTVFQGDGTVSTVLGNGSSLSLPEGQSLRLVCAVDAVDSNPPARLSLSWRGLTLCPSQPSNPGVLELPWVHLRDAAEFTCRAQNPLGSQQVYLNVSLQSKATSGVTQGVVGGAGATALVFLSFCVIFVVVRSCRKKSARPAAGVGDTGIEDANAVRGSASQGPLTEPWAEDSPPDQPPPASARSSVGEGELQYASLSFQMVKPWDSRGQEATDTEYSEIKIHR
# Trypanosoma cruzi = experiment: Trypanosoma cruzi phosphomannomutase and mannose-1-phosphate guanylyltransferase assay; assay type: functional; conditions: 10 µM
# [5] = target: T2, Arginase-2, mitochondrial (Homo sapiens) (UniProt P78540); experiment: in vitro enzyme assay to detect the production of urea directly proportional to the activity of Arginase II; assay type: functional; conditions: 33.3 µM; further: in the data most compounds retested in dose-response had high values
# T2 sequence (whole entry): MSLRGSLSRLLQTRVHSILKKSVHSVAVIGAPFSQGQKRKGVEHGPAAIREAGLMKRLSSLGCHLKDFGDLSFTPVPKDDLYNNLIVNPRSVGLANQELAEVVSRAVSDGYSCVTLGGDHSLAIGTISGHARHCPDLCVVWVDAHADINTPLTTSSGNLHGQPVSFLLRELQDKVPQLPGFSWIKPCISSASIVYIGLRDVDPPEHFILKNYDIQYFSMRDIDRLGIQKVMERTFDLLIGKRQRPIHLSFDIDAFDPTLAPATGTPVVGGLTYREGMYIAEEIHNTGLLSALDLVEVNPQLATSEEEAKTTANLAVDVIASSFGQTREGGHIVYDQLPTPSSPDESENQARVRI
# [6] = target: T3, Proteasome subunit beta (Trypanosoma cruzi) (UniProt O96673); experiment: Trypanosoma cruzi proteasome chymotrypsin-like activity (TcProtChymo) assay.; further: in the data most compounds retested in dose-response had high values; assay type: functional; conditions: 9.37 µM
# T3 sequence (whole entry): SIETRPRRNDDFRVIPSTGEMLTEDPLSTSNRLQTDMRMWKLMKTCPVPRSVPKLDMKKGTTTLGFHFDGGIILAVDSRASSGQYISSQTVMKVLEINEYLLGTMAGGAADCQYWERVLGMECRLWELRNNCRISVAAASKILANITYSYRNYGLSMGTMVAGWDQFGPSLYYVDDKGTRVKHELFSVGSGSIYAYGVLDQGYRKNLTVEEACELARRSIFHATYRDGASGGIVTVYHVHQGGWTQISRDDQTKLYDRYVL
# Homo sapiens = species on record: Homo sapiens; experiment: To identify inhibition of the IFN signalling (Jak-Stat) pathway via expression of an eGFP reporter gene under the control of an IFN-stimulated response element (ISRE) containing MxA promoter.; assay type: functional; conditions: 30 µM
# [7] = target: T4, Tyrosyl-tRNA synthetase, putative (Trypanosoma cruzi (strain CL Brener)) (UniProt Q4DSP6); experiment: Trypanosoma cruzi tyrosyl tRNA synthetase (TcYRS) _High Tyrosine SOP; assay type: functional; conditions: 30 µM; further: in the data most compounds retested in dose-response had high values
# T4 sequence (whole entry): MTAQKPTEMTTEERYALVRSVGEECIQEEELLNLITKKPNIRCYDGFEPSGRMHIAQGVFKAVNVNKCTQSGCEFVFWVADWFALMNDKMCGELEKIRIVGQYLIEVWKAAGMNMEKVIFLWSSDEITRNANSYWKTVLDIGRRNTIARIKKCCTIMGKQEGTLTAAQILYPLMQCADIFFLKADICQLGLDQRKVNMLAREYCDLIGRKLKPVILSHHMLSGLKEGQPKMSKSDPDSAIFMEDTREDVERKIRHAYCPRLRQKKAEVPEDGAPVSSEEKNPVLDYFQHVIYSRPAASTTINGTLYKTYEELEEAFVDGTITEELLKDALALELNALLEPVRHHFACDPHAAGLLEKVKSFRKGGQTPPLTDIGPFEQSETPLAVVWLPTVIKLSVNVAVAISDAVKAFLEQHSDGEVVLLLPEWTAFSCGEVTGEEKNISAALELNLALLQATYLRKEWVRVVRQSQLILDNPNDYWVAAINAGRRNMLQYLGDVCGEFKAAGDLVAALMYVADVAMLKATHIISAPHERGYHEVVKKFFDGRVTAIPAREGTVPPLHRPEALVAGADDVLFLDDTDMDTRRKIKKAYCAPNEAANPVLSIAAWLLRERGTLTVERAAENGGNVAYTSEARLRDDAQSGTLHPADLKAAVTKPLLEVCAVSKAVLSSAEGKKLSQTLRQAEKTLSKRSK
# [8] = target: T4, Tyrosyl-tRNA synthetase, putative (Trypanosoma cruzi (strain CL Brener)); experiment: Trypanosoma cruzi tyrosyl tRNA synthetase (TcYRS) SOP; assay type: functional; conditions: 30 µM
# [9] = target: Chromo domain-containing protein 1 (Saccharomyces cerevisiae (strain ATCC 204508 / S288c) (Baker's yeast)) (UniProt P32657); experiment: ScCHD-1 Enzyme Inhibition Assay; assay type: functional; conditions: 30 µM; further: in the data most compounds retested in dose-response had high values
# Chain of Chromo domain-containing protein 1 (Saccharomyces cerevisiae (strain ATCC 204508 / S288c) (Baker's yeast)) (P32657 whole entry, the tested form may be a part): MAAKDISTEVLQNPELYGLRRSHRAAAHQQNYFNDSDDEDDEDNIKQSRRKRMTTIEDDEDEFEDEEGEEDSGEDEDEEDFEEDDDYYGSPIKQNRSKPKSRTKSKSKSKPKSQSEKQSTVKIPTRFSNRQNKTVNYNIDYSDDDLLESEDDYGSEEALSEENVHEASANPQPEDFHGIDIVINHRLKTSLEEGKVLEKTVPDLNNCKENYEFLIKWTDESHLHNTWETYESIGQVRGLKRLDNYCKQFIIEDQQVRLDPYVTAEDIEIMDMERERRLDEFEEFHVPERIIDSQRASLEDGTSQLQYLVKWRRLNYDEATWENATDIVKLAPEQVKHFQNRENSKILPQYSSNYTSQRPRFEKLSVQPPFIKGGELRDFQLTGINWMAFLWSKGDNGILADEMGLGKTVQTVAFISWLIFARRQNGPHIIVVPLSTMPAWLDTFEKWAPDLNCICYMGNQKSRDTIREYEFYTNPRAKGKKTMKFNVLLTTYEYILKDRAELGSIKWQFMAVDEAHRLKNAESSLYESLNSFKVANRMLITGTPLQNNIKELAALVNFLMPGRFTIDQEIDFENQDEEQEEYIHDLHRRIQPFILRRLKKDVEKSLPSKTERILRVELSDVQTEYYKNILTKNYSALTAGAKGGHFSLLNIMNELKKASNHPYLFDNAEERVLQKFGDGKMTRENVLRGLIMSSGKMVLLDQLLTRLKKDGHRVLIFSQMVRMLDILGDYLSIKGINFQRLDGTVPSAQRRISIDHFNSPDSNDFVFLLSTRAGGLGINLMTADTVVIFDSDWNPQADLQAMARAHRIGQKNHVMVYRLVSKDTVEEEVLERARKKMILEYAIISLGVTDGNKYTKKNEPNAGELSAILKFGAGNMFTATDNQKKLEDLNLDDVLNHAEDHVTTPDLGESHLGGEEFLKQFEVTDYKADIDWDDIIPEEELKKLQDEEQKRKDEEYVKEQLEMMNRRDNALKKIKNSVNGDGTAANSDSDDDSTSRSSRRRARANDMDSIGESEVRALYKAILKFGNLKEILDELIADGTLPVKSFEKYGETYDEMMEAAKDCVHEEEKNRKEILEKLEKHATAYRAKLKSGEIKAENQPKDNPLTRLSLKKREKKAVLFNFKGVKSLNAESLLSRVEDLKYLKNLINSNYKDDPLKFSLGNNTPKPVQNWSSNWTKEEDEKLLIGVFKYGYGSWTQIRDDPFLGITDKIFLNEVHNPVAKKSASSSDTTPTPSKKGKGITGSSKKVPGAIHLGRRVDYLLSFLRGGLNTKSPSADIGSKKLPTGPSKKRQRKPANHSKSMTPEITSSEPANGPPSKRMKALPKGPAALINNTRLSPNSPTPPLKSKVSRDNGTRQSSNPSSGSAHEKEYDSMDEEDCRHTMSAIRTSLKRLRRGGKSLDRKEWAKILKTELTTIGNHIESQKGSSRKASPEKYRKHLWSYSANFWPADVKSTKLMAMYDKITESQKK
SMILES,Percent Effect [1] [%],Percent Effect [2] [%],Percent Effect [3] [%],Percent Effect [4] [%],Percent Effect (Trypanosoma cruzi) [%],Percent Effect [5] [%],Percent Effect [6] [%],Percent Effect (Homo sapiens) [%],Percent Effect [7] [%],Percent Effect [8] [%],Percent Effect [9] [%]
O=C(NCCN1CCNCC1)c1nc2ccccc2c(=O)[nH]1,3.26,9.33,2.04,-5.44,-7.47,-10.7,12,-0.251,4.23,12.8,-7.33
CC(C)N1CCn2c(nc3cc(C(N)=O)ccc32)C1,-8.72,12,-4.63,7.53,0.393,-8.63,8.87,2.55,2.12,12.8,-11.8
Cc1ccc(C2C3=C(COC3=O)Nc3[nH]nc(C)c32)cc1C (configuration not stated),-2.97,9.33,12.5,-3.88,-4.71,-4.75,10.7,30.1,-22.2,-23.1,-11.7
CCCn1ccc2ccc(NC(=O)N(C)CCOC)cc21,-1.73,-10.5,-6.25,4.31,-4.58,1.18,9.3,-9.53,1.06,5.2,-2.86
CCn1c(NCc2ccco2)nc2c(C)nn(C)c2c1=O,-2.68,20,4.54,-6.91,3.93,92.8,22.6,7.87,9.52,17.9,-14
CN(CCn1nc2ccccn2c1=O)CC(=O)NC1CC1,0.259,-2.63,7.37,-0.458,-2.63,15.4,10.4,-11.8,2.13,0,-5.38
CN(CC(=O)N1CCCC1Cn1cccn1)c1cnccn1 (configuration not stated),-5.14,0,0.965,10.7,-1.6,-1.9,-0.901,15.8,-2.46,-1.27,-2.89
Cc1ccc(NC2CCN(C(=O)c3c(C)noc3C)CC2)nn1,-4.36,13.2,0.922,9.85,7.33,-0.766,3.68,-4.46,3.43,12.2,-7.4
COc1cccc(-c2nccnc2C2CCN(C(C)=O)CC2)c1,-1.31,9.46,8.79,-0.0533,-0.593,1.16,15.1,-0.133,3.23,14.3,-14.9
CC(C)CNC(=O)c1c(-n2cnnn2)sc2c1CCC2,-4.85,13.2,3.3,0.76,0.0974,0,10.4,-15.7,2.13,15.6,-4.29
Cn1nc(CNC(=O)C2COc3ccccc3O2)cc1C1CC1 (configuration not stated),-5.12,-2.6,21.3,-1.75,-3.85,-3.23,8.36,1.88,0,-6.41,-1.13
COCCNC(=O)[C@H]1CN(c2nnc(C)s2)C[C@H]2OCC[C@@H]12,-2.67,0,13.1,0.154,-0.394,-0.233,3.79,6.49,1.06,1.28,2.36
CN(C)C(=O)Cc1nc(CN2CCCCC2Cn2cccn2)cs1 (configuration not stated),-2.18,-2.63,87.3,-6.24,1.07,-2.37,12.8,9.75,1.06,-5.2,-0.00308
COc1ccnc(C(=O)N2CCCC(c3noc(C)n3)C2)c1 (configuration not stated),-0.16,-7.59,1.48,5.56,-0.85,0.76,3.03,-3.33,-2.46,-1.27,-3.23
Cc1cnn(CCC(=O)N2CCCC(c3nc(C)no3)C2)c1 (configuration not stated),-3.87,24.3,-8.95,-1.06,5.94,-4.41,16.9,11.1,4.43,23.5,-10.1
CC(C)c1n[nH]c(C(=O)Nc2ccnn2C(C)C)c1Br,-9.82,12.7,-6.58,19.3,8.4,-6.84,9.42,39.4,7.39,13.9,-9.92
CCNC(=O)c1ncn2c1CN(C)S(=O)(=O)c1ccccc1-2,0.812,2.74,2.65,7.01,-2.58,-2,14,11,1.04,6.17,-0.402
COc1cccc(CN(C)Cc2cccc(C#N)c2)c1OC,-2.4,10.8,-3.58,5.68,5.08,23.3,8.88,7.86,1.98,-1.22,-6.76
COCCOc1ncccc1CNCc1c(C)nn(C)c1N(C)C,-1.27,-5.41,-15.1,-0.788,1.98,3.61,0.721,-9.31,2.46,6.17,-18.1
O=C1CC(c2ccccc2)c2c(n3ccsc3nc2=O)N1 (configuration not stated),-4.74,17.3,-7.29,1.39,2.16,-6.87,13.3,5.81,5.29,15.4,-7.95
O=C(COc1coc(CN2CCCCC2)cc1=O)Nc1ccc(Cl)cc1,-3.05,1.33,4.41,7,-0.982,-7.92,6.1,-11.6,6.35,10.3,0.832
Cc1nn(C)c(Cl)c1C(=O)NCC(c1ccsc1)N(C)C (configuration not stated),-3.36,17.7,-4.46,-7.25,7.65,1.14,4.18,-12.9,5.42,16.5,-6.9
